In PubChem BioAssay (NCATS):
Records with an inconclusive call do not appear. Active and inactive are the calls of the source. Unless noted, the call rests on the fitted dose curve; in most records, active means well fitted curve in the direction sought with a large enough effect; inconclusive means small, poorly fitted or top-dose-only effect, or another doubt; inactive means no such curve, though single readings can be large; an effect the other way counts as inactive or inconclusive.

Tests used:
[1] = biological target: Glutathione peroxidase 1 (Homo sapiens) (UniProt P07203); assay: Primary qHTS Assay for Inhibitors of Recombinant Selenoprotein Glutathione Peroxidase 1 (GPX1) (AID 1845191); further: nearly all actives have a fitted effect of over 65% in size
How it was run: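 10 nM GPX1 + cpd, 30 min RT; start w/ 1 mM GSH, 0.5 mM cumene hydroperoxide, 0.5 mM NADPH, 100 nM GR, 0.01% BSA; buffer 50 mM Tris-HCl pH 7.5, 2 mM EDTA, 150 mM NaCl; Fl 340/450, 0 & 15 min.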

[2] = biological target: Phospholipid hydroperoxide glutathione peroxidase GPX4 (Homo sapiens) (UniProt P36969); assay: Primary qHTS Assay for Inhibitors of Recombinant Selenoprotein Glutathione Peroxidase 4 (GPX4) (AID 1845192); further: nearly all actives have a fitted effect of over 65% in size
How it was run: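 NADPH consumption, followed by fluorescence at 340/450 nm between 0 and 15 min, reports GPX4 activity via coupled glutathione reductase (100 nM). Enzyme 200 nM was pre-exposed to compound 30 min; 0.5 mM cumene hydroperoxide and 1 mM GSH served as substrates.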

[3] = biological target: Luciferin 4-monooxygenase (Photinus pyralis) (UniProt P08659); assay: Primary firefly luciferase (FLuc) qHTS assay for identification of artifact compounds. (AID 1845220); further: nearly all actives have a fitted effect of over 60% in size
How it was run: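 Compounds sat 15 min at room temperature with 10 uM luciferin and 10 uM ATP (pH 7.6 Tris acetate). Firefly luciferase (10 nM final) was then added, and luminescence was read 5 min later. Data normalized to no-enzyme and DMSO controls were Hill-fitted.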

[4] = Primary fluorescence-based thiol-reactive (MSTI) qHTS assay for identification of artifact compounds. (AID 1845221); further: nearly all actives have a fitted effect of over 65% in size; further: potency means the concentration at half of the fitted maximal effect
How it was run: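 MSTI probe at 4 uM final in 2% DMSO/PBS pH 7.4; compounds, 1 h at room temperature in dark. Fluorescence Ex/Em 525/598 nm, normalised to Acetyl-MSTI and MSTI, fitted to 4-parameter Hill.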

[5] = system: Nanoluciferase (engineered Oplophorus gracilirostris luciferase); assay: Primary Nanoluciferase (NLuc) qHTS assay for identification of artifact compounds. (AID 1845222);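 further: series mostly up to about 54 µM; 0% = DMSO and -100% = no enzyme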
How it was run: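 Luminescence from secreted NLuc (filtered, 1:55-diluted S16 cell medium) read 5 min after Nano-Glo substrate; compounds preincubated 15 min, RT. Hill fits of inhibition normalized to DMSO and no-enzyme.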

[6] = Primary redox qHTS assay for identification of artifact compounds. (AID 1845223); further: potency means the concentration at half of the fitted maximal effect
How it was run: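 Amplex Red (25 uM) and HRP (250 mU/mL) in HBSS, with compounds for 15 min, then 250 uM DTT for 30 min, room temperature, dark. Fluorescence 525/598 nm read; normalized to DMSO and 10 uM DA3003; Hill fit.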

[7] = qHTS drug screen for cell cycle checkpoint inhibitors in PARPi-resistant BRCA-mutant ovarian cancer cell lines. (AID 1963452; calls by dose curve; further: potency means the concentration at half of the fitted maximal effect); conditions: PEO1/OlaR viability, CellTiter-Glo luminescence, 96 h; for Z-AUC: stronger effect = lower value
How it was run: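 PEO1, PEO4 and PEO1/OlaR ovarian cancer cells, 600 per well, exposed 96 h at 37C to a dilution series. Viability read by CellTiter-Glo luminescence, normalized to DMSO and empty wells; activity summarized as Z-AUC.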

[8] = biological target: Cytochrome P450 3A4 (Homo sapiens) (UniProt P08684); assay: qHTS for inhibitors of CYP3A4 against the NCATS DSHEA and TCM libraries (AID 1919971);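 further: on the % scale 0 is the no-effect control and ±100 the full control effect; inhibition lowers luminescence from luciferin made by CYP3A4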
How it was run: (§1)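 Luminescent P450-Glo format: compounds preincubated 15 min with enzyme and luciferin substrate, reaction run 30-45 min after NADPH regeneration solution. Intraplate controls: ketoconazole for CYP3A4 and CYP2C19, sulfaphenazole for CYP2C9.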

[9] = biological target: Cytochrome P450 2D6 (Homo sapiens) (UniProt P10635); assay: qHTS for inhibitors of CYP2D6 against the NCATS DSHEA and TCM libraries (AID 1919972); further: on the % scale 0 is the no-effect control and ±100 the full control effect
How it was run: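 Luminescent P450-Glo read-out of CYP2D6 turnover of a luciferin substrate after NADPH-driven reaction of 30-45 min at room temperature. Compounds were first preincubated 15 min with enzyme at titrated concentrations; quinidine was the intraplate control.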

[10] = biological target: Cytochrome P450 2C9 (Homo sapiens) (UniProt P11712); assay: qHTS for inhibitors of CYP2C9 against the NCATS DSHEA and TCM libraries (AID 1919973);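 further: luminogenic pro-luciferin CYP2C9 substrate turned into luciferin with NADPH regeneration; series mostly up to about 34 µM; on the % scale 0 is the no-effect control and ±100 the full control effect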
How it was run: as §1

[11] = biological target: Cytochrome P450 2C19 (Homo sapiens) (UniProt P33261); assay: qHTS for inhibitors of CYP2C19 against the NCATS DSHEA and TCM libraries (AID 1919974);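 further: luminescence from luciferin released by CYP2C19 oxidation of a pro-luciferin substrate; on the % scale 0 is the no-effect control and ±100 the full control effect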
How it was run: as §1

[12] = KB-3-1 P-gp reporter qHTS against the NCATS DSHEA and TCM libraries (AID 1919975); further: 0% is about no effect
How it was run: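 Cell viability by CellTiter-Glo luminescence following ~72 h compound exposure (concentration-response). Uses parental, non-P-gp-overexpressing KB-3-1 line, 500 cells/well in DMEM/10% FBS, attached ~4 h before dosing.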

[13] = biological target: Cytochrome P450 1A2 (Homo sapiens) (UniProt P05177); assay: qHTS for inhibitors of CYPIA2 against the NCATS DSHEA and TCM libraries (AID 1919976);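 further: light from luciferin formed by CYP1A2 from a pro-luciferin substrate; series mostly up to about 37 µM; on the % scale 0 is the no-effect control and ±100 the full control effect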
How it was run: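 Human CYP1A2 with pro-luciferin substrate (typically 100 mM KPO4), 15 min preincubation with compound, then 1x NADPH regeneration for 30-45 min at room temperature in the dark. Luciferin quantified by luciferase luminescence; furafylline intraplate control.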

[14] = qHTS Counterscreen for compound interference against the NCATS DSHEA and TCM libraries (AID 1919978); conditions: firefly luciferase detection reagent interference, luminescence;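 further: compounds preincubated with 1 µM D-luciferin or buffer before detection reagent; % of control where 0% means no effect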
How it was run: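 With 1 uM D-luciferin or phosphate buffer only, compounds at final 19.5 nM–39.8 uM were incubated for 15 min at room temperature. Luciferase detection reagent was then added, and luminescence was measured after a further 30 min at room temperature.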

[15] = Dual reporter qHTS for agonist of Pregnane X Receptor (hPXR) against the NCATS DSHEA and TCM libraries: Fluorescence readout (AID 1920058); further: 0% is about no effect
How it was run: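 hPXR-Luc HepG2 cells, 2000/well in charcoal-stripped serum, attached 5 h, dosed for ~24 h at 37 °C. Fluorescence read is CellTiter-Fluor viability (Ex/Em 405/540 nm); rifampicin positive, tetraoctyl ammonium bromide (92 µM) cytotoxicity controls.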

[16] = biological target: Nuclear receptor subfamily 1 group I member 2 (Homo sapiens) (UniProt O75469); assay: Dual reporter qHTS for agonist of Pregnane X Receptor (hPXR) against the NCATS DSHEA and TCM libraries: Luminescence readout (AID 1920059); further: 0% is about no effect
How it was run: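 Luminescent PXR reporter read (ONE-Glo) after a CellTiter-Fluor viability read, following 24 h, 37C treatment of HepG2 cells stably carrying hPXR-Luc.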

[17] = biological target: Nuclear receptor subfamily 1 group I member 2 (Homo sapiens) (UniProt O75469); assay: Dual reporter qHTS for antagonist of Pregnane X Receptor (hPXR) against the NCATS DSHEA and TCM libraries: Luminescence Readout (AID 1920060);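 further: HepG2 cells carrying hPXR luciferase reporter stimulated with rifampicin at 2 µM; 0% is about no effect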
How it was run: (§2)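 HepG2 hPXR-Luc, 2000 cells/well, charcoal-stripped FBS medium; 5 h attach; RIF 2 uM final; 24 h 37C/5% CO2; CellTiter-Fluor 1 h, fluor 405/540; ONE-Glo 30 min RT, lum.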

[18] = Dual reporter qHTS for antagonist of Pregnane X Receptor (hPXR) against the NCATS DSHEA and TCM libraries: Fluorescence Readout (AID 1920061); further: 0% is about no effect
How it was run: as §2

[19] = measured here: PEO1 parental Z-AUC

Phospholipid hydroperoxide glutathione peroxidase GPX4 (Homo sapiens), sequence (P36969 whole entry, looked up): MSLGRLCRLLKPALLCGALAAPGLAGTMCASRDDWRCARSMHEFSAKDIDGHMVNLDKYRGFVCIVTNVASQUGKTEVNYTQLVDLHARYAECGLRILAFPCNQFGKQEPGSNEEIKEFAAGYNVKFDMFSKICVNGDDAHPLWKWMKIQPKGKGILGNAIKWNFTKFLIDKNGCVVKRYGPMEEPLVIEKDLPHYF
Glutathione peroxidase 1 (Homo sapiens), sequence (P07203 whole entry, looked up): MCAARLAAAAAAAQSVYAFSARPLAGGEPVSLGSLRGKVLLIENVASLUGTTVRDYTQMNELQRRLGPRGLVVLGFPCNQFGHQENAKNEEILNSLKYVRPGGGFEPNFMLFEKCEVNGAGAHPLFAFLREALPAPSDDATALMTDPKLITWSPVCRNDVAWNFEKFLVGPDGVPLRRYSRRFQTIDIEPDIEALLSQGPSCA
Nuclear receptor subfamily 1 group I member 2 (Homo sapiens), sequence (O75469 whole entry, looked up): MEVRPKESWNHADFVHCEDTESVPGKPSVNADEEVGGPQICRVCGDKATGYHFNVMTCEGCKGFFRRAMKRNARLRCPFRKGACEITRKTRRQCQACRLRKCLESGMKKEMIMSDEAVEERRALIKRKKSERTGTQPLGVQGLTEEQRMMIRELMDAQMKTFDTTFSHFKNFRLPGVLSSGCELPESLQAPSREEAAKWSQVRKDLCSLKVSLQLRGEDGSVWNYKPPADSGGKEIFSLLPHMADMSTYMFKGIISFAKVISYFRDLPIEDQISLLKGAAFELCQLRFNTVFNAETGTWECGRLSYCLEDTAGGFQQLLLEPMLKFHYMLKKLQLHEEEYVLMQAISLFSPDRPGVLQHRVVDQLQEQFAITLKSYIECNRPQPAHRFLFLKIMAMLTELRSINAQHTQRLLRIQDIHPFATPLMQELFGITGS
Cytochrome P450 2D6 (Homo sapiens), sequence (P10635 whole entry, looked up): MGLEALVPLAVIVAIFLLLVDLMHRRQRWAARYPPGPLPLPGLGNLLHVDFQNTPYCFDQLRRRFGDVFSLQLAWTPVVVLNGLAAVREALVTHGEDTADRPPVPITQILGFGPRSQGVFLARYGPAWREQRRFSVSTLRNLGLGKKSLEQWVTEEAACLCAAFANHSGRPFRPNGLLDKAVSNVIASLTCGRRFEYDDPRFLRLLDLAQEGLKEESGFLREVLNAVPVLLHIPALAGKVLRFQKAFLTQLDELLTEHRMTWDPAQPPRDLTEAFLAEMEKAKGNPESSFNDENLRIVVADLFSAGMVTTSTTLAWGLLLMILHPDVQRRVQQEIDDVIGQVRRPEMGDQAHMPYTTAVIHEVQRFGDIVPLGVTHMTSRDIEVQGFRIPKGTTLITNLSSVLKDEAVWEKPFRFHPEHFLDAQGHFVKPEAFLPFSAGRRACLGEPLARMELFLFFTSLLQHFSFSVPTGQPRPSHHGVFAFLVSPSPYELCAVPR
Cytochrome P450 3A4 (Homo sapiens), sequence (P08684 whole entry, looked up): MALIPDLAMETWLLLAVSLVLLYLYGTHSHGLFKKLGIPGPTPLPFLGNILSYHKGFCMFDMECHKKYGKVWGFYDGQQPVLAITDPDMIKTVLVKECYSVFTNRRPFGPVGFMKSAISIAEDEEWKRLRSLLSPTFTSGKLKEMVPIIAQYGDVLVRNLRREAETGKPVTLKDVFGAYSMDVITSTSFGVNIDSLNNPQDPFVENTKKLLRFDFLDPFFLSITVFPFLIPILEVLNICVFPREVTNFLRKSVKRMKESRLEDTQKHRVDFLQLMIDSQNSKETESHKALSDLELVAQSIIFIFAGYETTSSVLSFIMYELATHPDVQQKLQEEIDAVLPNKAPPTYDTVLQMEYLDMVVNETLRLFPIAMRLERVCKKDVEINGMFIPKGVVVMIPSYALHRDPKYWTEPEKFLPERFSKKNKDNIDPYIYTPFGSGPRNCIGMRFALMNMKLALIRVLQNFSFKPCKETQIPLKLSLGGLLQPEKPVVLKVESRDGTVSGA
Cytochrome P450 2C9 (Homo sapiens), sequence (P11712 whole entry, looked up): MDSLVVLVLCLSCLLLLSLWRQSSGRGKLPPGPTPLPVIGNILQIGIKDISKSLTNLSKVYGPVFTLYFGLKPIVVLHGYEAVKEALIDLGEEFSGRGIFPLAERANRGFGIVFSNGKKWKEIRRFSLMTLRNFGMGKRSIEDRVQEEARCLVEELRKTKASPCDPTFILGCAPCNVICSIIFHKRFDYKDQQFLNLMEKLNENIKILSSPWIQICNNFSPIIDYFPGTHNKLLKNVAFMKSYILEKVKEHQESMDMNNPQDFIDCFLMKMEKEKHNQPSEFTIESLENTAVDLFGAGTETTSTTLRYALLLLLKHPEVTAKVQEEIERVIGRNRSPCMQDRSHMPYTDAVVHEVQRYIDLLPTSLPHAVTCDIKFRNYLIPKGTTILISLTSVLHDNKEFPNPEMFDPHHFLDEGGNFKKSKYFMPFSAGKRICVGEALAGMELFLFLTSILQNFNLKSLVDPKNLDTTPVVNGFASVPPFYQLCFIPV
Cytochrome P450 2C19 (Homo sapiens), sequence (P33261 whole entry, looked up): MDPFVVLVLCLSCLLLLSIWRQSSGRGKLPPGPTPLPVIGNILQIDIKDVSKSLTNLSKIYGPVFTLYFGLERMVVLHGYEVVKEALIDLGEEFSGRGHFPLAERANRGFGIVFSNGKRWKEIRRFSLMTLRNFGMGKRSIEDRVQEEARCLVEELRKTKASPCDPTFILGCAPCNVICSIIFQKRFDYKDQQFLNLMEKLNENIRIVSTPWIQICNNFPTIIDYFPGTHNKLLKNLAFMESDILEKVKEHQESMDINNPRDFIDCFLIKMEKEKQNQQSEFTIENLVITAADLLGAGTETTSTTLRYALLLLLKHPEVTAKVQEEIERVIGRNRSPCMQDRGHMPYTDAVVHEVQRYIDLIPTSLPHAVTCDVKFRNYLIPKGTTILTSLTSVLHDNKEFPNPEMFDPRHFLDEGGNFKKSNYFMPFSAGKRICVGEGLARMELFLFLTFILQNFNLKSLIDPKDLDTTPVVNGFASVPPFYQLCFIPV
Cytochrome P450 1A2 (Homo sapiens), sequence (P05177 whole entry, looked up): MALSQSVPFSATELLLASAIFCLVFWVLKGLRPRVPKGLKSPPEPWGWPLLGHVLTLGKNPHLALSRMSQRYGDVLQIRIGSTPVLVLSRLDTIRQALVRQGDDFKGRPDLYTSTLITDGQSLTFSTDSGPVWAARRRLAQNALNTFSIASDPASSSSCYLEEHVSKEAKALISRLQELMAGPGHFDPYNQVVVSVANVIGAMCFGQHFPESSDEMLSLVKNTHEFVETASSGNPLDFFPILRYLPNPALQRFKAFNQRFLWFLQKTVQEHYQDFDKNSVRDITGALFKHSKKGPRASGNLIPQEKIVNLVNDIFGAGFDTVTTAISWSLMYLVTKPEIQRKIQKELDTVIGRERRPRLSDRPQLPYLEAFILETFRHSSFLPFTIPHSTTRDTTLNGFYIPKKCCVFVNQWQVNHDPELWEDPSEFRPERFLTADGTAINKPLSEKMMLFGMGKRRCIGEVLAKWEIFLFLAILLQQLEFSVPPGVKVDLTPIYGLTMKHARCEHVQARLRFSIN

COCCN1CCN(Cc2ccc(-c3n[nH]c4c3C(=O)c3c(NC(=O)NN5CCOCC5)cccc3-4)cc2)CC1
inactive: Potency [1] | Potency [2] | Potency [3] | Potency [4] | Potency [5] | Potency [6] | Z-AUC [7] 0.43
0.701: Z-AUC [7, 19]
0.00286: Z-AUC ([7]; measured here: PEO4 Z-AUC)

COc1cc2c(cc1OC)N1C(=O)C[C@]34C=CCN5CC[C@@H]2[C@@H](CC3)[C@]514
inactive: Potency [1] | Potency [2] | Potency [3] | Potency [4] | Potency [5] | Potency [6]

CN(C)CCn1cc(S(=O)(=O)c2cccc(F)c2)c2cccnc21
inactive: Potency [1] | Potency [2] | Potency [3] | Potency [4] | Potency [5] | Potency [6]

COc1cc2ncnc(Nc3cccc(O)c3)c2cc1OC
inactive: Potency [1] | Potency [2] | Potency [3] | Potency [4] | Potency [5] | Potency [6]

COC(=O)c1c(C)cc(OC(=O)c2c(C)cc(OC)cc2OC)cc1O[C@@H]1O[C@H](CO)[C@@H](O)[C@H](O)[C@H]1O
active: Potency [6] 2.92 µM
inactive: Potency [1] | Potency [2] | Potency [3] | Potency [4] | Potency [5]

OC[C@H]1O[C@@H](OC[C@H]2O[C@@H](OC/C=C/c3ccccc3)[C@H](O)[C@@H](O)[C@@H]2O)[C@@H](O)[C@@H]1O
inactive: Potency [1] | Potency [2] | Potency [3] | Potency [5] | Potency [6] | outcome [8] | outcome [9] | outcome [10] | Potency [11] | outcome [12] | Potency [13] | max response [14] -0.863% | outcome [15] | outcome [16] | outcome [17] | outcome [18]
active: Potency [4] 10.3 µM

CC(C)(C)c1ccc(S(=O)(=O)NCc2ccc(C(=O)Nc3cccnc3)cc2)cc1
inactive: Potency [1] | Potency [2] | Potency [3] | Potency [4] | Potency [5] | Potency [6]

CN1C2CCC1CC(OC(=O)[C@H](CO)c1ccccc1)C2 (some centres not stated)
inactive: Potency [1] | Potency [2] | Potency [3] | Potency [4] | Potency [5] | Potency [6]

Cc1cc(-c2cc(O)ccc2Cl)cc2nnc(Nc3ccc(OCCN4CCCC4)cc3)nc12
inactive: Potency [1] | Potency [2] | Potency [3] | Potency [5] | Potency [6]
active: Potency [4] 3.77 µM

CO[C@H]1C[C@@H]2CC[C@@H](C)[C@@](O)(O2)C(=O)C(=O)N2CCCC[C@H]2C(=O)O[C@H]([C@H](C)C[C@@H]2CC[C@@H](OP(C)(C)=O)[C@H](OC)C2)CC(=O)[C@H](C)/C=C(\C)[C@@H](O)[C@@H](OC)C(=O)[C@H](C)C[C@H](C)/C=C/C=C/C=C/1C
-0.0432: Z-AUC ([7]; measured here: PEO4 Z-AUC)
0.103: Z-AUC [7, 19]
inactive: Potency [1] | Potency [2] | Potency [3] | Potency [4] | Potency [5] | Potency [6] | Z-AUC [7] 0.099

Cc1c(NC(=O)c2cc(C(N)=O)nc3cc(F)ccc23)c(C(F)(F)F)nn1Cc1ccc(C#N)cc1
inactive: Potency [1] | Potency [2] | Potency [3] | Potency [4] | Potency [5] | Potency [6] | Z-AUC [7] -2.01
-1.92: Z-AUC ([7]; measured here: PEO4 Z-AUC)
-1.49: Z-AUC [7, 19]

CCOc1cc2ncc(C#N)c(Nc3ccc(F)c(Cl)c3)c2cc1NC(=O)/C=C/CN(C)C
inactive: Potency [1] | Potency [2] | Potency [3] | Potency [4] | Potency [5] | Potency [6] | Z-AUC [7] -0.44
-0.362: Z-AUC [7, 19]
-0.838: Z-AUC ([7]; measured here: PEO4 Z-AUC)

CCCCNc1ncc2c(-c3ccc(F)cc3)nn(CC3CCC(N)CC3)c2n1 (configuration not stated)
-0.901: Z-AUC [7, 19]
-1.35: Z-AUC ([7]; measured here: PEO4 Z-AUC)
inactive: Potency [1] | Potency [2] | Potency [3] | Potency [4] | Potency [5] | Potency [6] | Z-AUC [7] -1.02

COc1cc2ncnc(Nc3cccc(Cl)c3F)c2cc1OC(=O)N1CCN(C)C[C@H]1C
-1.14: Z-AUC ([7]; measured here: PEO4 Z-AUC)
-1.08: Z-AUC [7, 19]
inactive: Potency [1] | Potency [2] | Potency [3] | Potency [4] | Potency [5] | Potency [6] | Z-AUC [7] -0.739

CN[C@@H]1[C@H](O[C@H]2[C@H](O[C@@H]3[C@@H](O)[C@H](O)[C@@H](N=C(N)N)[C@H](O)[C@H]3N=C(N)N)O[C@@H](C)[C@]2(O)C=O)O[C@@H](CO)[C@H](O)[C@H]1O
inactive: Potency [1] | Potency [2] | Potency [3] | Potency [4] | Potency [5] | Potency [6] | Z-AUC [7] 1.52
0.947: Z-AUC [7, 19]
1.26: Z-AUC ([7]; measured here: PEO4 Z-AUC)

COc1cc(C(=O)NC2CCN(C)CC2)c(F)cc1Nc1ncc2c(n1)N(C1CCCC1)CC(F)(F)C(=O)N2C
-2.16: Z-AUC ([7]; measured here: PEO4 Z-AUC)
inactive: Potency [1] | Potency [2] | Potency [3] | Potency [4] | Potency [5]
-2.61: Z-AUC [7, 19]
active: Potency [7] 0.245 µM

COc1cc(OC)c(/C=C/S(=O)(=O)Cc2ccc(OC)c(NCC(=O)O)c2)c(OC)c1
inactive: Potency [1] | Potency [2] | Potency [3] | Potency [5] | Potency [6]
active: Potency [4] 3.36 µM | Potency [7] 0.0195 µM
-2.09: Z-AUC [7, 19]
-1.96: Z-AUC ([7]; measured here: PEO4 Z-AUC)

CNCc1ccc(-c2cc(-c3nc(-c4ccc(S(=O)(=O)C(C)C)cc4)cnc3N)on2)cc1
0.605: Z-AUC ([7]; measured here: PEO4 Z-AUC)
inactive: Potency [1] | Potency [2] | Potency [3] | Potency [4] | Potency [5] | Potency [6] | Z-AUC [7] 0.146
0.477: Z-AUC [7, 19]

CCO[C@@H]1OC(=O)C[C@@H]1NC(=O)[C@@H]1CCCN1C(=O)[C@@H](NC(=O)c1ccc(N)c(Cl)c1)C(C)(C)C
0.457: Z-AUC [7, 19]
inactive: Potency [1] | Potency [2] | Potency [3] | Potency [4] | Potency [5] | Potency [6] | Z-AUC [7] 0.612
0.143: Z-AUC ([7]; measured here: PEO4 Z-AUC)
